Screens from PubChem.
Rows were chosen to be rich in hits. Some 1.5% of all compounds tested hit in one or more screens of this group.
CtBP-E1A blk: CtBP/E1A binding inhibition | AlphaScreen GST-E1A/His-CtBP binding, 1536-well; stronger effect = lower value | activity change, % (no concentration beside the values) | 0.49% of 340,000 active; in the data active = activity change below about -65%; inconclusive = mostly about -30% to -63%
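AlphaScreen with 125 nM GST-E1A and 125 nM His-CtBP (5X stocks) in Tris pH 8.0, 300 mM NaCl, BSA, Tween 20, TCEP. Compounds preincubated 2 h at 37 deg C, then glutathione donor/nickel acceptor beads added for 1 h at 37 deg C in dark.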
TrxR1 substrate: substrates of rat thioredoxin reductase 1 | O89049 | purified TrxR1 substrate turnover, NADPH consumption readout | Potency, µM (top dose mostly 114 µM) | 0.01% of 390,000 active | AID 588456; also: nearly all actives have a fitted effect of over 50% in size
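Rat TrxR1, dispensed at 90 nM, was prereduced with 400 uM NADPH (final) for 5 min at ~22 deg C, then incubated with compound 15 min before 400 uM selenite. A first-read NADPH fluorescence drop versus no-compound background flagged substrates.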
Eya2 inh: inhibitors of human Eya2 phosphatase activity; recombinant Eya2, OMFP fluorescence dephosphorylation (OMFP is methylfluorescein phosphate); Potency, µM (titrated, usually from 76.9 µM), actives largely listed as inhibitors; 0.006% of 330,000 active; AID 488837
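Eya2 protein (added as 0.2 uM solution) was preincubated with compound for 10 min at ambient temperature in 50 mM HEPES pH 7.5, 50 mM NaCl, 5 uM MgCl2, 0.05% BSA, 1 mM DTT. OMFP (added at 50 uM) then reacted 10 min; fluorescence read at 485/525 nm.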
Six1-Eya2 inh: Six1/Eya2 interaction inhibition; 0.56% of 360,000 active; activity change, % (concentration not given with the values); AlphaScreen GST-Six1/His-Eya2 binding, biochemical; stronger effect = lower value; AID 651725; Q15475+O00167; in the data active = activity change below about -65%; inconclusive = mostly about -30% to -63%
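Compounds are tested against tagged Six1 and Eya2 proteins bridged by glutathione donor and nickel acceptor beads; after a one-hour incubation at 37 °C without light, AlphaScreen emission is recorded.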
GALK inhibitor: galactokinase (human) inhibition. P51570. Purified GALK, Kinase-Glo residual ATP luminescence. Potency, µM (series often up to 57.5 µM), hits mostly inhibitors. 0.007% of 270,000 active
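5 nM enzyme, 35 uM ATP, 100 uM galactose, 20 mM HEPES pH8.0, 5 mM MgCl2; 1 h RT; residual ATP by Kinase-Glo Plus luminescence, qHTS format.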
TrxR1 inh: rat TrxR1 inhibition | recombinant rTrxR1, NADPH fluorescence consumption, selenite substrate | 1% of 390,000 active | AID 588453 | Potency, µM (top dose mostly 114 µM), actives largely listed as inhibitors | O89049; also: nearly all actives have a fitted effect of over 65% in size
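Rat TrxR1 (90 nM in the dispensed reagent) was pre-reduced with 400 uM NADPH for 5 min at room temperature, then incubated with compound for 15 min. After 400 uM selenite was added, NADPH fluorescence (Ex 340/Em 450 nm) was followed for 8 min.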
Hits are given with their value; i = inactive; ? = inconclusive; nt = no result shown; [ ] = dose if it differs, or a comment. Unless noted, calls follow the shape of the dose curve; as a rule, active = well fitted curve in the direction sought with a large enough effect; inconclusive = small, poorly fitted or top-dose-only effect, or another doubt; inactive = no such curve, though single readings can be large; an effect the other way counts as inactive or inconclusive.

SMILES | CtBP-E1A blk | TrxR1 substrate | Eya2 inh | Six1-Eya2 inh | GALK inhibitor | TrxR1 inh
CC(=O)N(C)c1ccc(NC(=S)NC(=O)/C=C/c2ccco2)cc1 | i | i | i | i | i | 35µM
Cc1cc(Cl)n2c(nc3cc(F)c(F)cc32)c1C#N | i | i | i | i | i | 6.31µM
COc1ccc(C2c3c(ncn(Cc4ccco4)c3=N)Oc3ccc4ccccc4c32)cc1 (stereo not given) | i | i | i | i | i | i[0.0914 µM]
Cc1c(CC(=O)N2CCN(C(=O)C3COc4ccccc4O3)CC2)c(=O)oc2cc(O)ccc12 (stereo not given) | i | i | i | i | i | 89.1µM
Cc1cc(Cl)ccc1OCC(=O)N(Cc1ccco1)c1c(N)n(Cc2ccccc2)c(=O)[nH]c1=O | i | i | nt | i | nt | 50.1µM
C/C(=N\Nc1nccnc1Cl)c1ccc(O)cc1 | i | i | i | i | i | i
Cc1nnc(Sc2nc3ccccc3o2)c2ccccc12 | i | i | i | i | i | 8.9µM
O=C(CSc1cccc2cccnc12)Nc1cccc(S(=O)(=O)N2CCOCC2)c1 | i | i | i | i | i | i
CCOc1ccccc1NC(=O)c1ccc2c(c1)CCCN2S(C)(=O)=O | nt | i | nt | nt | nt | i
Cc1ccc2c(c1)-c1nc(-c3ccc4c(c3)NC(=O)CO4)cc(-c3ccc(Cl)cc3)c1CO2 | nt | i | nt | nt | nt | i
CN(CCO)c1cc(Sc2nc3ccccc3s2)c2nonc2c1[N+](=O)[O-] | i | i | i | i | i | 0.355µM
Cc1ccc(NC(=S)c2nc3ccccc3[nH]2)c(C)c1 | ? | i | i | -72.0 | i | i
Cc1nc(C)c(-c2ccc(SCC(=O)Nc3ccc(Cl)c(Cl)c3)nn2)s1 | nt | i | nt | nt | nt | i
COc1cc(N2C(=O)C=CC2=O)ccc1N1C(=O)C=CC1=O | i | i[11.4 µM] | nt | i | nt | 0.5µM
CCc1ccc(CN(Cc2ccco2)c2cnc(S(C)(=O)=O)nc2C(=O)Nc2ccc(C)c(Cl)c2)cc1 | nt | i | nt | nt | nt | i
COc1cc2[nH]c(=S)nc(NCc3cccnc3)c2cc1OC | -82 | i | i | -69 | i | i
COc1ccc(NC(=O)C(=O)NCc2ccco2)c(OC)c1 | nt | i | nt | nt | nt | i
O=C(O)c1ccc(NC2=C(n3nnc4ccccc43)C(=O)c3ccccc3C2=O)cc1 | i | i | i | i | i | 7.1µM
c1ccc(-c2nc3c([nH]2)CCc2nonc2-3)cc1 | i | i | i | i | i | i
COc1cc(/C=C2/C(=O)c3cccc([N+](=O)[O-])c3C2=O)c(Br)cc1O | i | i | i | i | i | 28.2µM
C#CCN1C(=O)C(O)(CC(=O)/C=C/c2ccco2)c2ccccc21 (stereo not given) | nt | i | i | i | i | 39.8µM
Cc1[nH]c2ccccc2c1C1=CC(=O)C=CC1=O | i | i | nt | i | nt | 25.1µM
CCOC(=O)c1ccccc1NC(=O)CSc1ccc(-c2ccccn2)nn1 | -86.0 | i | i | -84.1 | i | i
Cc1nn(-c2ccccc2)c(C)c1/C=C/C(=O)OCC(=O)NC1CCS(=O)(=O)C1 (stereo not given) | -75 | i | i | i | i | i
Cc1ccc(S(=O)(=O)/N=C2/C=C(Sc3ncn[nH]3)C(=O)c3ccccc32)cc1 | i | 10µM | i | ? | i | ?
SMILES | CtBP-E1A blk | TrxR1 substrate | Eya2 inh | Six1-Eya2 inh | GALK inhibitor | TrxR1 inh
Cc1ccc(NCCC(=O)c2cccc([N+](=O)[O-])c2)cc1 | ? | i | i | ? | i | 3.5µM
Cc1ccc(C(=O)CSc2nc(-c3ccccc3)nc3c2CCCC3)cc1C | nt | i | nt | nt | nt | i
Nc1nnc(SC2CC(=O)N(c3ccccc3)C2=O)s1 (stereo not given) | i | i | i | i | i | 28.2µM
CC(C)OCCCNc1nc(Cl)nc2c1cnn2C | i | i | nt | i | nt | i
COc1ccc(CNc2nc(=S)[nH]c3cc(OC)c(OC)cc23)cc1 | nt | i | i | -82 | i | i
CCOc1ccccc1CNC(=O)c1cnc2sc(N3CCCC3)nn2c1=O | nt | i | nt | nt | nt | i
O=C(NCc1ccco1)c1ccccc1NS(=O)(=O)c1ccc(Cl)s1 | i | i | i | i | i | 45µM
CCc1nc2cccnc2n1-c1ccc(CC(=O)Nc2cccc(C)c2C)cc1 | nt | i | nt | nt | nt | i
COc1ccc2c(C)c(CC(=O)N3CCN(C(=O)C4COc5ccccc5O4)CC3)c(=O)oc2c1 (stereo not given) | nt | i | i | i | i | i
COC(=O)C1=C(C(=O)OC)SC(=C2C(=S)C(C)(C)N(C(=O)C(C)C)c3ccccc32)S1 | i | i | i | ? | i | i
NC(=S)N/N=C/c1ccccc1OC(=O)/C=C/c1ccccc1 | -93.3 | i | i | ? | i | i
Cc1cccc(-c2nc3ccccc3c(=O)n2NC(=O)/C=C/c2ccc([N+](=O)[O-])cc2)c1 | -81.0 | i | i | i | i | i
CCCCS(=O)(=O)c1oc(-c2cccs2)nc1S(=O)(=O)c1ccc(F)cc1 | nt | i | nt | nt | nt | 0.708µM
O=C(O)c1cc2cccc([N+](=O)[O-])c2[nH]1 | nt | i | nt | nt | nt | i
O=C(/C=C/c1ccccc1)c1ccc2c(c1)OCCCCO2 | i | i | ? | i | i | i
Cc1ccc(NC(=O)CN2C(=O)c3ccccc3Sc3ncccc32)c(C)c1 | nt | i | nt | nt | nt | i
COc1ccc(N2CCN(C(=O)c3cn(C4CCCCC4)c(=O)c4c3c3ccccc3n4C)CC2)cc1 | nt | i | nt | nt | nt | i
COc1ccc(C(=O)n2nnc3ccccc32)cc1OC | i | i | i | i | nt | 3.16µM
O=C(Nc1ccc(Br)cc1)C1CCN(c2ncccn2)CC1 | nt | i | nt | nt | nt | i
CCCNC(=O)c1ccc(S(=O)(=O)c2ccc(OC)cc2)c([N+](=O)[O-])c1 | i | i | i | i | i | ?
CCN(CC)CCCNc1nc(-c2ccccc2)nc2ccccc12 | i | i | i | i | i | i
COC(=O)c1ccc(/C=C2\CCn3c2nc2cc(C(=O)O)ccc2c3=O)cc1 | ? | i | i | -66.1 | i | i
CCn1c(=O)c2cc(C(=O)Nc3cc(C)c(Cl)cc3OC)sc2c2ccccc21 | nt | i | nt | nt | nt | i
COc1cnc(-c2ccccn2)[nH]c1=O | -94.5 | i | i | -90.6 | i | i
COc1ccccc1NC(=O)c1oc2ccccc2c1NC(=O)c1ccc(S(=O)(=O)N(C)C)cc1 | nt | i | nt | nt | nt | i
CCOC(=O)c1sc(=S)n(-c2ccc(OC)cc2)c1C | i | i | ? | i | i | i
Cc1cccc(NC(=O)CSc2nnc(-c3ccco3)c(-c3ccco3)n2)c1C | i | i | i | ? | i | 2.82µM
O=C(N/N=C/c1ccccc1O)C(=O)N1CCCCCC1 | -87.9 | i | i | -78.8 | i | i
